Source: PubChem BioAssay (several laboratories)
MCL1-BIM inh: inhibitors of MCL1 binding to BIM-BH3, primary screen, biochemical, fluorescence polarization; Induced myeloid leukemia cell differentiation protein Mcl-1 (Homo sapiens), Q07820; 0.68% of 320,000 active; GST-MCL1 / FITC-Bim-BH3 fluorescence polarization; inhibition, % at 10.9 µM; AID 2057, 2009;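 active = inhibition above the mean inhibition of all tested compounds plus 3 SD, set per campaign, cut at about 40% in these data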;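 note: 0% = DMSO wells and 100% = unlabeled Bim-BH3 peptide control; higher means more loss of mP so more displacement of Bim peptide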
Bcl-xL primary: inhibitors of human Bcl-xL, primary screen, biochemical, fluorescence polarization, HTS; Bcl-2-like protein 1 (Homo sapiens), Q07817; GST-Bcl-xL / FITC-Bim BH3 peptide fluorescence polarization; inhibition, % at 10.9 µM; 0.7% of 320,000 active; AID 2129, 2009;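 active = inhibition above the mean of all tested compounds plus 3 SD, cutoff set per campaign, cut at about 30% in these data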;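 note: 0% = DMSO wells and 100% = unlabeled Bim-BH3 peptide competitor; inhibitors lower millipolarization by displacing the labeled peptide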
Target sequence (Q07817 whole entry, looked up): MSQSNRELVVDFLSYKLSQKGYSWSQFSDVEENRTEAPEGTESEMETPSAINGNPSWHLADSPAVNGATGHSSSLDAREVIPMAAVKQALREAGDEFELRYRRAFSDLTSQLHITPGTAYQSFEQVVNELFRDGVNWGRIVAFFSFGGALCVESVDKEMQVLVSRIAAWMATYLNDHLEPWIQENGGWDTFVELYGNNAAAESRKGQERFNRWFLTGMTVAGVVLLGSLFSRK
Mcl-1 Bim block: inhibitors of Bim peptide binding to Mcl-1, primary screen, biochemical, bead-based flow cytometry, multiplex; inhibition, % at 10 µM; Induced myeloid leukemia cell differentiation protein Mcl-1 (Homo sapiens), Q07820; 0.1% of 190,000 active; Bim peptide-Mcl-1 binding; AID 1009, 2008; in the data active = inhibition above about 40%;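 note: 0% = no compound tracer wells and 100% = peptide blocker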
GLD-1 TGE inh: GLD-1/TGE RNA complex disruptors, primary screen, biochemical, fluorescence polarization | 0.44% of 320,000 active | inhibition, % at 5.96 µM | purified GLD-1 + fluorescein TGE RNA;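 active = percent inhibition above a per-plate cutoff, the plate mean of test compounds plus 3 SD, cut at about 30% in these data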;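 note: 0% = DMSO wells with GLD-1 and probe and 100% = wells lacking GLD-1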
Target sequence (Q17339 whole entry, looked up): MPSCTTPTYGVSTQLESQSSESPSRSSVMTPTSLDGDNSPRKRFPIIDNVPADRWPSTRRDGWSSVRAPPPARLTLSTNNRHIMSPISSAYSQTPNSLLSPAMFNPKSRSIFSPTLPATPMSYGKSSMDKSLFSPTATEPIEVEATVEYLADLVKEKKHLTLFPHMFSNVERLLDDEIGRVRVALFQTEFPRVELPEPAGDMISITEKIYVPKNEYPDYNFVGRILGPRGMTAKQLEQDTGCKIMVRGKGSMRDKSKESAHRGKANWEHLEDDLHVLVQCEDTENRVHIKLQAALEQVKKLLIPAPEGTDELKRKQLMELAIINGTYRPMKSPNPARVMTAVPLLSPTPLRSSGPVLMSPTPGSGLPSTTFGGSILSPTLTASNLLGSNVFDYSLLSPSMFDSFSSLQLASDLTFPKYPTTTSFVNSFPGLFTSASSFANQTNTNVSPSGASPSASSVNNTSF
Mcl1-Bid inh: Mcl-1/Bid binding inhibitors, primary screen, biochemical, TR-FRET, 1536-well; TR-FRET Mcl-1/Bid-Dy647 peptide binding; inhibition, % at 21.7 µM; 0.97% of 220,000 active;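 active = compounds that cut the binding signal by more than half at the single screening dose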;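 note: His-tagged Mcl-1 with europium anti-His antibody binding Bid BH3 peptide; 0% = Mcl-1 plus peptide wells and 100% = peptide-only wells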
Mcl1 Noxa PPI: Mcl-1/Noxa binding inhibitors, primary screen, biochemical, TR-FRET, 1536-well. Induced myeloid leukemia cell differentiation protein Mcl-1 (Homo sapiens), Q07820. TR-FRET Mcl-1/Noxa peptide binding, 2 h. inhibition, % at 21.7 µM. 1.5% of 220,000 active. AID 1022, 2008;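 active = compounds that cut the protein-peptide binding signal by more than 50% relative to plate controls in a single-dose test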;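 note: His-tagged Mcl-1 with rhodamine Noxa BH3 peptide and terbium anti-His antibody; 0% = Mcl-1 plus Noxa peptide wells and 100% = peptide-only wells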
BCLXL inh confirm: Bcl-xL inhibitors blocking Bim BH3 binding, confirmation, counter-screen for MCL1 inhibitor project, biochemical, fluorescence polarization; 54% of 1,700 active; GST-Bcl-xL / FITC-Bim BH3 peptide FP binding; AID 2166, 2009; shares compounds with MCL1-BIM inh; inhibition, % at 10.9 µM;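 active = inhibition above a cutoff equal to the mean inhibition of all tested compounds plus 3 SD, cut at about 30% in these data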;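 note: 0% = DMSO wells and 100% = unlabeled Bim BH3 control peptide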
MCL1 inh confirm: inhibitors of MCL1 binding to BIM-BH3, confirmation, biochemical, fluorescence polarization, triplicate; inhibition, % at 10.9 µM; GST-MCL1 / FITC-Bim-BH3 fluorescence polarization; shares compounds with MCL1-BIM inh; 61% of 1,700 active;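 active = inhibition above the average of all tested compounds plus 3 SD, cut at about 40% in these data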;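 note: 0% = DMSO wells and 100% = unlabeled Bim-BH3 control peptide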
The depositor's hits bear a star; nt = not tested or not shown; + = active, no number. Only some compounds are listed: those with a hit (about 2.3% of all), similar ones and a draw of the others.

SMILES | MCL1-BIM inh | Bcl-xL primary | Mcl-1 Bim block | GLD-1 TGE inh | Mcl1-Bid inh | Mcl1 Noxa PPI | BCLXL inh confirm | MCL1 inh confirm
CCCOP(=O)(c1ccc(N(C)C)cc1)C(Nc1ccccc1)c1ccc(C)cc1 (stereo unspecified) | 44* | 2 | nt | 7 | -10 | -4 | -6 | -9
CCCOc1ccc(N)cc1N | 124* | 117* | 4 | -5 | 1 | 76* | 40* | 45*
CCN(CC)S(=O)(=O)c1cccc(NC(=O)c2ccc(SC)cc2OC)c1 | 4 | 7 | -3 | 5 | -1 | 11 | nt | nt
Oc1ccc(/C=N/Nc2ncnc3c2ncn3Cc2ccccc2)cc1O | 57* | 7 | -4 | 3 | -61 | 24 | 11 | 33
O=C1/C(=C/c2ccc(N3CCOCC3)o2)SC(=Nc2ccccc2)N1CCc1c[nH]c2ccccc12 | -104 | -77 | -21 | 10 | -63 | 38 | nt | nt
CCC(C)NC(=O)C1CCN(S(=O)(=O)c2ccc(Br)s2)CC1 (stereo unspecified) | -4 | 3 | -1 | 7 | -8 | 7 | nt | nt
O=C(Oc1ccc2c(c1)O/C(=C\c1ccncc1)C2=O)c1ccccc1 | 93* | 81* | 0 | 75* | 19 | 16 | 23 | 54*
CCCCn1c(SCC(=O)NCc2ccco2)nc2cc(S(N)(=O)=O)ccc21 | 41* | -8 | 2 | -1 | -28 | -8 | 4 | 12
O=C(COC(=O)c1ccc([N+](=O)[O-])s1)Nc1ccc(Cl)cn1 | 16 | 17 | -5 | 1 | 12 | 16 | nt | nt
O=C(C[n+]1cc(Br)cc2ccccc21)c1ccc(Br)cc1 | 94* | 58* | nt | -21 | nt | nt | 55* | 74*
CC(OC(=O)c1cc(=O)[nH]c2ccccc12)C(=O)c1ccccc1 (stereo unspecified) | 143* | -2 | 1 | 1 | 11 | 10 | 3 | -3
Cc1c(N2C(=O)c3ccc4c5c(ccc(c35)C2=O)CC4)c(=O)n(-c2ccccc2)n1C | 52* | 23 | 0 | 0 | -26 | 96* | 33* | 78*
CN(Cc1ccc(F)cc1)S(=O)(=O)c1nnc(NC(=O)c2ccccc2)s1 | 2 | 4 | nt | -1 | nt | nt | nt | nt
COc1cc2c(cc1OC)CN(c1ccc(-c3ccccc3OC)nn1)CC2 | 65* | 54* | 0 | -16 | -17 | -4 | 22 | 17
Cc1ccc(OCCOCCn2ccnc2)c(Br)c1 | 44* | -1 | -8 | -2 | 22 | 9 | -8 | -22
COc1ccc(CNC(=O)COC(=O)c2cc(C)nc3ccccc23)cc1 | nt | nt | nt | 9 | nt | nt | nt | nt
c1coc(-c2nc(-c3ccco3)c(-c3ccco3)nc2-c2ccco2)c1 | 106* | 80* | 0 | 23 | 97* | 109* | 18 | 57*
CN(C(=O)CN1C(=O)NC(C)(c2cccc(Br)c2)C1=O)C1CCCCC1 (stereo unspecified) | 82* | 8 | nt | -2 | nt | nt | 4 | 0
CCn1nc(C(=O)Nc2ccc(C)c(C)c2)c(Cl)c1Cl | 6 | 8 | -3 | 11 | 9 | -7 | nt | nt
COc1ccc(C2CC(c3ccc(OC)cc3OC(C)=O)=NN2C(=O)c2ccccc2)cc1 (stereo unspecified) | 92* | 9 | nt | -7 | nt | nt | 36* | 49*
COc1ccc(CCNC(=O)CSCc2n[nH]c(=O)[nH]2)cc1OC | 2 | 10 | -3 | 2 | 5 | -1 | nt | nt
NC(=O)C[n+]1cccc2ccccc21 | + | 185* | 2 | 16 | -26 | 47 | 101* | 124*
Cc1cccc(/C=C2\Oc3cc(OS(C)(=O)=O)ccc3C2=O)c1 | 7 | 9 | -4 | 11 | -16 | 12 | nt | nt
Cc1cc(/C=C2\SC(=S)N(C)C2=O)c(C)n1-c1ccc(O)cc1 | -39 | -18 | nt | -70 | -51 | -8 | nt | nt
O=c1/c(=C\c2cccnc2)sc2nc3ccccc3n12 | nt | nt | -4 | nt | 14 | 7 | nt | nt
SMILES | MCL1-BIM inh | Bcl-xL primary | Mcl-1 Bim block | GLD-1 TGE inh | Mcl1-Bid inh | Mcl1 Noxa PPI | BCLXL inh confirm | MCL1 inh confirm
Cc1ccc2nc3c(cc(C(=O)NCc4ccco4)c(=N)n3C3CCCC3)c(=O)n2c1 | 83* | 69* | nt | 37* | nt | nt | 74* | 94*
COc1ccc(CCNC(=O)c2cc3c(=O)n4ccccc4nc3n(Cc3ccco3)c2=N)cc1OC | 12 | 15 | nt | 0 | nt | nt | nt | nt
COc1cc([C@@H]2[C@H]3CN(C)CC=C3C(C#N)=C(N)C2(C#N)C#N)cc2c1OCO2 | 52* | 54* | -3 | 21 | -13 | 9 | 21 | 24
COc1ccc(N=C2NC(=O)/C(=C/c3ccco3)S2)cc1 | 4 | 1 | nt | -8 | -37 | -4 | nt | nt
c1ccc(CC2CCN(C3=Nc4cccc5cccc3c45)CC2)cc1 | 9 | 6 | -3 | 4 | -9 | 26 | nt | nt
CSc1ccc(C2C(C(=O)c3ccco3)=C(O)C(=O)N2c2nnc(SC)s2)cc1 (stereo unspecified) | 93* | 111* | nt | 93* | nt | nt | 143* | 168*
Cn1c(=O)c2[nH]c(-c3ccccc3Cl)c(O)c2n(C)c1=O | 134* | 115* | -6 | 152* | -8 | 17 | 49* | 77*
CCOC(=O)C1=C(CSc2nc3c(cc2C#N)CN(C)CC3)OC(N)=C(C#N)C1c1ccc(Cl)cc1 (stereo unspecified) | 52* | 40* | 0 | 33* | -26 | 1 | 41* | 44*
c1cc(-c2cn(C[C@H]3CC[C@@H]([C@@H]4CC[C@H](Cn5cc(-c6ccsc6)nn5)O4)O3)nn2)cs1 | 4 | 5 | nt | 7 | nt | nt | nt | nt
COC(=O)C1=COC(C)C2CN3CCc4c([nH]c5ccccc45)C3CC12 (stereo unspecified) | 91* | 89* | 25 | 48* | -30 | 9 | 62* | 80*
CCN(C(=S)NCCOC)c1cccc2ccccc12 | 9 | -2 | -4 | 1 | -10 | -3 | nt | nt
Cc1ccc(N=Cc2cccc(O)c2O)c(C)c1 | 60* | 27 | 1 | 7 | -109 | 43 | 20 | 20
O=C(CSc1nc2ccccc2c(=O)[nH]1)c1ccc(O)c(O)c1 | 48* | 5 | 0 | -2 | -44 | 21 | 38* | 66*
O=C(Nc1nnc(C2CC2)s1)c1ccc(Cl)nc1 | 178* | 1 | nt | 0 | nt | nt | -1 | 0
